22 molecules from PubChem BioAssay (NCATS) can be followed below.

Results filed as inconclusive are left out. A number with no mark means an inactive call. Calls come from the whole dose curve; as a rule, active = well fitted curve in the direction sought with a large enough effect; inconclusive = small, poorly fitted or top-dose-only effect, or another doubt; inactive = no such curve, though single readings can be large or run the other way.
% is set by controls: 0 for no effect and ±100 for the full control effect.

Calcium and integrin-binding protein 1 (Homo sapiens), sequence (Q99828 whole entry, looked up): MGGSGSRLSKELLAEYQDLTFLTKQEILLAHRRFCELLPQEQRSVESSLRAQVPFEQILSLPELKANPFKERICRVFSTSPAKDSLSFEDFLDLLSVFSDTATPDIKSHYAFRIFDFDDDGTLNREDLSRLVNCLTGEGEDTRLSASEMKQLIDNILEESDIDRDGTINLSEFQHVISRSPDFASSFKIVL

The target of the experiment is Calcium and integrin-binding protein 1 (Homo sapiens) (UniProt Q99828). Nature of the experiment: Validation qHTS for Identification of Calcium Integrin Binding protein 1 (CIB1) Competitor (AID 1508618). To be noted: CIB1-GST / FITC-alphaIIb peptide fluorescence polarization; series mostly up to 114 µM; activity change, negative = inhibition: at the top concentration. The method, boiled down:
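Displacement of FITC-alphaIIb peptide (100 nM) from CIB1-GST (1 uM) is monitored by polarization in quantitative HTS format; buffer carries 5 mM CaCl2 and 125 mM NaCl at pH 7.4, incubations are at room temperature.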
On the technique in general: In qHTS, concentration-response curves come from the screen itself.
Regarding `CN(C)C(=O)/N=N/C(=O)N(C)C`, the “activity change, negative = inhibition” value is 7.04%.
Consider `Cc1cccc(C(=O)NCN2CCN(c3ccccc3C#N)CC2)c1`, for which the “activity change, negative = inhibition” value was -5.88%.
Consider `CSC(=N)N`, for which the “activity change, negative = inhibition” value is 4.67%.
Consider `COc1ccc2c(c1)c(CC(=O)O)c(C)n2C(=O)c1ccccc1`, for which the “activity change, negative = inhibition” value was 10.3%.
In the case of `COc1ccc2c(c1)CCC1C2CC[C@@]2(C)C1CC[C@@H]2NCCCCCCN1C(=O)C=CC1=O` (some centres not stated) it was 14.5%.
With `O=C(O)c1cccnc1C(=O)O`, the “activity change, negative = inhibition” value was 15.3%.
Next, `Cc1cc2c(cc1Cl)N(C(=O)Nc1ccnc3ccccc13)CC2`: 1.96%; `Nn1nnc2ccccc21`: 7.23%.
Regarding `O=C(O)C1=CCCN(CCON=C(c2ccccc2)c2ccccc2)C1`, the “activity change, negative = inhibition” value is 8.3%.
In the case of `N[C@H]1CONC1=O` it was 11.7%.
In the case of `N[C@@H](CS(=O)O)C(=O)O` it was 1.69%.
Next, `O=C(OCCN1CCOCC1)C1(c2ccccc2)CCCCC1`: 4.81%; `C#CCn1c(=O)c2c(ncn2C)n(C)c1=O`: 5.9%; `CNc1cc(NS(=O)(=O)c2ccc(N)cc2)nc(NC)n1`: -5.91%.
Take `CCC(=O)N1CCN(C(=O)c2ccccc2)CC1`: the “activity change, negative = inhibition” value is 5.65%.
With `CC(=O)[C@H]1CCC2C3CC=C4C[C@@H](OS(=O)(=O)O)CC[C@]4(C)C3CC[C@@]21C` (some centres not stated), the “activity change, negative = inhibition” value is -1.09%.
Next, `COc1cc(CC(=O)O)ccc1O`: 2.1%; `N[C@H](C(=O)O)c1cc(O)cc(O)c1`: 0.315%; `CCCCCC[C@@H]([C@@H](C)O)n1cnc2c(N)ncnc21`: 3.83%.
In the case of `OC1(c2ccc(Cl)cc2)CCN(Cc2c[nH]c3ccccc23)CC1` it was 3.62%; in that of `CC(C)[C@@H]1CC[C@@H](C)C[C@@H]1P(=O)(c1ccccc1)c1ccccc1`, 2.69%.
Take `NC[C@@H]1O[C@H](c2ccccc2)Cc2c1ccc(O)c2O`: the “activity change, negative = inhibition” value was 12.6%.
